Results: PubChem BioAssay (NCI)
Compounds without any hit were thinned out: in the full panel of roughly 83,000, 20% have a hit.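 A percent growth of 40 corresponds to 60% growth inhibition; 0 means no net growth; -100 means all cells died. Active threshold: below 10.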 Calls of active or inactive are those of the source.

Tests used:
Test in all cases: NCI-60 one-dose screen, 48 h (100 = growth as untreated, 0 = no growth, -100 = all killed)
Details in all cases: 10 µM unless noted
NCI-H23 lung = test system: NCI-H23 lung
NCI-H226 lung = test system: NCI-H226 lung
NCI-H322M lung = test system: NCI-H322M lung
HOP-62 NSCLC = test system: HOP-62 NSCLC
NCI-H460 lung = test system: NCI-H460 lung
HOP-92 NSCLC = test system: HOP-92 NSCLC
NCI-H522 lung = test system: NCI-H522 lung
A549/ATCC NSCLC = test system: A549/ATCC NSCLC
786-0 renal = test system: 786-0 renal

Measured: growth

O=C(CC12CC3CC(CC(C3)C1)C2)NCCOCCOCCNC(=O)c1cc2c(o1)C(=O)c1ccccc1C2=O
active: NCI-H23 lung -52.9% | NCI-H226 lung -71.7% | NCI-H322M lung -90.2% | HOP-62 NSCLC -58.3% | NCI-H460 lung -72.6% | HOP-92 NSCLC -8.25% | NCI-H522 lung -49.5% | A549/ATCC NSCLC -61.7% | 786-0 renal -29.1%

CCN(CC)CC(=O)Nc1cccc(C(=O)OC(C)C)c1
inactive: NCI-H23 lung 92.1% | NCI-H226 lung 96.5% | NCI-H322M lung 96.8% | HOP-62 NSCLC 92.2% | NCI-H460 lung 112% | HOP-92 NSCLC 82% | NCI-H522 lung 66.3% | A549/ATCC NSCLC 93.7% | 786-0 renal 79.8%

C=CC(=O)N[C@@H](Cc1ccc(-c2cc(Cl)cc(Cl)c2)cc1)[C@@H](O)[C@H](O)C(=O)O
inactive: NCI-H23 lung 99.9% | NCI-H226 lung 84.9% | NCI-H322M lung 105% | HOP-62 NSCLC 79% | NCI-H460 lung 105% | HOP-92 NSCLC 93.9% | NCI-H522 lung 67.7% | A549/ATCC NSCLC 79% | 786-0 renal 98.6%

Cc1nc(Nc2ccccn2)sc1C(=O)/C=C/c1ccc(Br)cc1
inactive: NCI-H23 lung 88.3% | NCI-H226 lung 85.6% | NCI-H322M lung 80% | HOP-62 NSCLC 63.4% | NCI-H460 lung 92% | HOP-92 NSCLC 96.3% | NCI-H522 lung 61.5% | A549/ATCC NSCLC 86.2% | 786-0 renal 96.9%

O=C(NCCN1CCC(O)CC1)c1cc2c(o1)C(=O)c1ccccc1C2=O
active: NCI-H23 lung -50.9% | NCI-H226 lung -77.5% | NCI-H322M lung -98.6% | HOP-62 NSCLC -66.6% | NCI-H460 lung -75.9% | HOP-92 NSCLC -67.4% | NCI-H522 lung -56.3% | A549/ATCC NSCLC -57.7% | 786-0 renal -78.3%

Cl.Fc1c[c-]c(-c2ccccn2)c(F)c1.[Pt].c1ccc([PH+](C[PH+](c2ccccc2)c2ccccc2)c2ccccc2)cc1
active: NCI-H23 lung -78.1% | NCI-H226 lung -65.9% | NCI-H322M lung -98.3% | HOP-62 NSCLC -55.4% | NCI-H460 lung -63.5% | HOP-92 NSCLC -74.2% | NCI-H522 lung -60.1% | A549/ATCC NSCLC -58.5% | 786-0 renal -68.1%

CNC(=O)c1c(NC(=O)c2ccc(C(C)(C)C)cc2)sc2c1CCC(=O)C2
inactive: NCI-H322M lung 35.4% | HOP-62 NSCLC 17% | A549/ATCC NSCLC 15.8% | 786-0 renal 29.3%
active: NCI-H23 lung 6.65% | NCI-H226 lung -2.45% | NCI-H460 lung 1.8% | HOP-92 NSCLC -22.3% | NCI-H522 lung -37%

COc1ccc(/C(C)=N/NS(=O)(=O)c2ccc(C)cc2)cc1OC
inactive: NCI-H23 lung 105% | NCI-H226 lung 106% | NCI-H322M lung 120% | HOP-62 NSCLC 117% | NCI-H460 lung 97.8% | HOP-92 NSCLC 69% | NCI-H522 lung 117% | A549/ATCC NSCLC 102% | 786-0 renal 102%

C=C(C)[C@@H]1CC[C@]2(CO)CC[C@]3(C)[C@H](CC[C@@H]4[C@@]5(C)C=C(C#N)C(=O)C(C)(C)[C@@H]5CC[C@]43C)[C@@H]12
active: NCI-H460 lung -7.1% | HOP-92 NSCLC 8.38%
inactive: NCI-H23 lung 16.6% | NCI-H226 lung 25.6% | NCI-H322M lung 21.4% | HOP-62 NSCLC 23.2% | NCI-H522 lung 24.1% | A549/ATCC NSCLC 12.6% | 786-0 renal 14.8%

CC(C)c1ccc(C(=O)OC(=O)c2ccc(C(C)C)cc2)cc1
inactive: NCI-H23 lung 86.4% | NCI-H226 lung 97.9% | NCI-H322M lung 88.8% | HOP-62 NSCLC 86.2% | NCI-H460 lung 96.3% | HOP-92 NSCLC 87.8% | NCI-H522 lung 85.3% | A549/ATCC NSCLC 103% | 786-0 renal 95.8%

c1ccc2[nH]c(SSc3nc4ncncc4[nH]3)nc2c1
inactive: NCI-H23 lung 32.1% | NCI-H226 lung 57.6% | NCI-H322M lung 73.5% | HOP-62 NSCLC 21.2% | NCI-H460 lung 42.7% | HOP-92 NSCLC 27.5% | NCI-H522 lung 35.6% | A549/ATCC NSCLC 80% | 786-0 renal 16%

O=C(NC1CCOCC1)c1ccc2c(c1)CN(c1ncc(Cc3cccc(-n4cccn4)c3)s1)CC2
inactive: NCI-H23 lung 57.7% | NCI-H226 lung 62% | NCI-H322M lung 87.8% | HOP-62 NSCLC 104% | NCI-H460 lung 79.9% | HOP-92 NSCLC 44.9% | NCI-H522 lung 38.8% | A549/ATCC NSCLC 76% | 786-0 renal 68.7%

C=C1C(=O)O[C@H]2[C@H]1CC/C(Cn1cc(CNCCc3c[nH]c4ccccc34)nn1)=C\CC[C@@]1(C)O[C@@H]21
active: NCI-H522 lung 3.17%
inactive: NCI-H23 lung 95% | NCI-H226 lung 101% | NCI-H322M lung 86.8% | HOP-62 NSCLC 86.3% | NCI-H460 lung 104% | HOP-92 NSCLC 61.6% | A549/ATCC NSCLC 95.7% | 786-0 renal 99.1%

CN=C1C=CC(=C(c2ccc(N(C)C)cc2)c2ccc(N(C)C)cc2)C=C1
active: NCI-H23 lung -8.66% | NCI-H226 lung 6.94% | NCI-H322M lung -25.8% | HOP-62 NSCLC -23.4% | NCI-H460 lung -49.4% | HOP-92 NSCLC -39.1% | NCI-H522 lung -36.8% | A549/ATCC NSCLC -23.6% | 786-0 renal -63.1%

NC(N)=N/N=C(/c1ccccc1)c1ccccc1F
inactive: NCI-H23 lung 34.4% | NCI-H226 lung 14.4% | NCI-H322M lung 62% | HOP-62 NSCLC 17.5% | NCI-H460 lung 13.2% | HOP-92 NSCLC 57.8% | A549/ATCC NSCLC 28.4%
active: NCI-H522 lung 4.97% | 786-0 renal -26.2%

COc1ccc(C2CC(c3ccccc3)=NN2c2nc(C)c(C(C)=O)s2)cc1 (stereo unspecified)
inactive: NCI-H23 lung 99.3% | NCI-H226 lung 101% | NCI-H322M lung 98.6% | HOP-62 NSCLC 101% | NCI-H460 lung 106% | HOP-92 NSCLC 95.4% | NCI-H522 lung 88.3% | A549/ATCC NSCLC 98.7% | 786-0 renal 101%

CCN(CC)S(=O)(=O)c1ccc(O)c(NC(=O)c2[nH]c(C)c(C(C)=O)c2CCc2ccc(Cl)cc2)c1
inactive: NCI-H23 lung 19.6% | NCI-H226 lung 62.5% | NCI-H322M lung 54.7% | HOP-62 NSCLC 48.9% | NCI-H460 lung 50.2% | HOP-92 NSCLC 38.2% | NCI-H522 lung 11.9% | A549/ATCC NSCLC 37.2% | 786-0 renal 73.4%

Clc1cnc(Nc2ccc(OCCN3CCCC3)cc2)nc1NCc1ccco1
active: NCI-H226 lung -9.35% | NCI-H460 lung 3.25% | HOP-92 NSCLC 5.42%
inactive: NCI-H23 lung 10.2% | NCI-H322M lung 19.9% | HOP-62 NSCLC 11.7% | NCI-H522 lung 55.2% | A549/ATCC NSCLC 11.3% | 786-0 renal 23.7%

CC(C)n1nc(C#Cc2cccc(NC(=O)c3cccc(C(F)(F)F)c3)c2)c2c(N)ncnc21
active: NCI-H23 lung -3.4% | NCI-H226 lung -0.0561% | NCI-H322M lung -18.3% | HOP-62 NSCLC -37.9% | NCI-H460 lung 5.91% | HOP-92 NSCLC -33.7% | NCI-H522 lung -18.6% | A549/ATCC NSCLC -14.4% | 786-0 renal -20.9%

CC(/C=N/NC(=O)c1cc(-c2ccco2)[nH]n1)=C\c1ccccc1
active: 786-0 renal -91.2%
inactive: NCI-H23 lung 93% | NCI-H226 lung 88.5% | NCI-H322M lung 93.3% | HOP-62 NSCLC 95.4% | NCI-H460 lung 127% | HOP-92 NSCLC 57.6% | NCI-H522 lung 110% | A549/ATCC NSCLC 105%

CCN(CC)c1ccc(Nc2ccc(CC(=O)c3ccccc3)cc2)cc1
inactive: NCI-H23 lung 81.1% | NCI-H226 lung 97.4% | NCI-H322M lung 90.7% | HOP-62 NSCLC 94.6% | NCI-H460 lung 96.3% | HOP-92 NSCLC 77.5% | NCI-H522 lung 47% | A549/ATCC NSCLC 91.4% | 786-0 renal 88.3%

CCCCN(CCCC)CCCn1c(=O)c2sc3ncccc3c2n2nnc(-c3ccccc3)c12
inactive: NCI-H23 lung 101% | NCI-H226 lung 105% | NCI-H322M lung 103% | HOP-62 NSCLC 105% | NCI-H460 lung 105% | HOP-92 NSCLC 74.8% | NCI-H522 lung 89.5% | A549/ATCC NSCLC 102% | 786-0 renal 108%

CCCCCCCSc1ccc(C(=O)O)cc1
inactive: NCI-H23 lung 102% | NCI-H226 lung 97.2% | NCI-H322M lung 99.7% | HOP-62 NSCLC 106% | NCI-H460 lung 104% | HOP-92 NSCLC 83.5% | NCI-H522 lung 100% | A549/ATCC NSCLC 98.9% | 786-0 renal 100%

C=C(CNCCc1ccc(O)cc1)[C@@H]1CC[C@]2(COC3CCCCO3)CC[C@]3(C)[C@H](CC[C@@H]4[C@@]5(C)CCC(NCCO)C(C)(C)[C@@H]5CC[C@]43C)[C@@H]12 (stereo partly specified)
active: NCI-H23 lung -81% | NCI-H226 lung -54.2% | NCI-H322M lung -96.5% | HOP-62 NSCLC -89.2% | NCI-H460 lung -79.9% | HOP-92 NSCLC -80.8% | NCI-H522 lung -77.3% | A549/ATCC NSCLC -88.6% | 786-0 renal -90.2%

C=C(Cl)COC(=O)C(C)(C)O
inactive: NCI-H23 lung 99.4% | NCI-H226 lung 113% | NCI-H322M lung 90% | HOP-62 NSCLC 105% | NCI-H460 lung 104% | HOP-92 NSCLC 103% | NCI-H522 lung 93.8% | A549/ATCC NSCLC 94% | 786-0 renal 101%

O=C1CSC(c2ccccc2O)N1c1nnc(Cn2cnnc2)o1 (stereo unspecified)
inactive: NCI-H23 lung 77.3% | NCI-H226 lung 78.5% | NCI-H322M lung 87.3% | HOP-62 NSCLC 78.7% | NCI-H460 lung 86.9% | HOP-92 NSCLC 53.9% | NCI-H522 lung 98.1% | A549/ATCC NSCLC 97.7% | 786-0 renal 25.8%

CN1CCN(c2ccc3nc(/N=C/c4ccc5sc(-c6ccc([N+](=O)[O-])cc6)nc5c4)sc3c2)CC1
inactive: NCI-H23 lung 99.4% | NCI-H226 lung 97.9% | NCI-H322M lung 105% | HOP-62 NSCLC 120% | NCI-H460 lung 103% | HOP-92 NSCLC 111% | NCI-H522 lung 95% | A549/ATCC NSCLC 98.6% | 786-0 renal 101%

CCn1nc(C#Cc2c(C)ccc3c(Nc4ccc(Cl)cc4)nccc23)c2c(N)ncnc21
active: HOP-62 NSCLC -0.0802% | NCI-H522 lung -15.4%
inactive: NCI-H23 lung 18.4% | NCI-H226 lung 14.8% | NCI-H322M lung 29.2% | NCI-H460 lung 10.6% | HOP-92 NSCLC 13.6% | A549/ATCC NSCLC 16.8% | 786-0 renal 14.1%

CC(C)(C)CC(C)(C)Nc1c(-c2ccc(-c3ccccc3)cc2)nc2cnccn12
inactive: NCI-H23 lung 91.5% | NCI-H226 lung 87.4% | NCI-H322M lung 81.5% | HOP-62 NSCLC 79.9% | NCI-H460 lung 80% | HOP-92 NSCLC 93.3% | NCI-H522 lung 37.5% | A549/ATCC NSCLC 56.4% | 786-0 renal 80.6%
